Twelve compounds from PubChem BioAssay (NCI) can be followed below.

About 83,000 compounds went through this panel and 20% of them were active in at least one assay; those are over-represented in the sample as a whole.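 Assay: single dose, 48 h. Readout: percent growth (0 = no net growth; negative = cell death). Active: <10.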 Values without a mark were called inactive. Active and inactive are the calls of the source.

Common to all, as to assay: NCI-60 one-dose screen, 48 h (100 = growth as untreated, 0 = no growth, -100 = all killed)
Holding throughout (settings): 10 µM unless noted

For test [1], the system named is NCI-H23 lung.
In test [2] the test system is NCI-H226 lung.
The test system of test [3] is NCI-H322M lung.
Test [4] deals with HOP-62 NSCLC.
In test [5] the test system is NCI-H460 lung.
Test [6] relates to HOP-92 NSCLC.
The subject of test [7] is NCI-H522 lung.
Test [8] deals with A549/ATCC NSCLC.
In test [9] the test system is 786-0 renal.
Test [10] concerns COLO 205 colon.

For the compound `O=C1Nc2ccc(Cl)cc2/C1=N/c1nc(-c2ccc(F)cc2)cs1`, the growth in test [1] is 44%; in test [2] it was 75%; in test [3] it was 65.7%; in test [4], 54.1%; in test [5], 34.1%; in test [6] it was 34.3%. Also, the growth in test [7] is 20.7%; in test [8] it was 43.6%; in test [9] it was 47.3%; in [10] it was 31.4%.
For the compound `CN(C)C(CNc1oc(-c2cccc3ccccc23)nc1C#N)c1ccco1` (stereo not given), the growth in [1] is 97.1%; in test [2], 101%; in test [3], 99.9%; in test [4], 94.9%; in [5], 101%; in [6] it was 94%. In addition, the growth is 86.9% in [7], 91.6% in test [8], 90.1% in [9] and 93.1% in [10].
`Nc1c(C(=O)Nc2ccccn2)sc2nc3c(cc12)CCCC3`: the growth in [1] was 69%; in test [2] it was 82.8%; in [3] it was 78.7%; in [4], 45.3%; in test [5], 25.3%; in test [6], 60.2%. Also, the growth is 29.2% in test [7], 46.4% in test [8], 48.7% in test [9] and 49.5% in [10].
As for `Nc1ccc(C(=O)Nc2cccc(C(=O)Nc3ccc4c(O)c(N=Nc5ccc(N=Nc6ccc(S(=O)(=O)O)cc6)cc5)c(S(=O)(=O)O)cc4c3)c2)cc1`, the growth in test [1] is 96.8%; in test [2] it was 111%; in [3], 101%; in [4], 98.5%; in test [5], 105%; in test [6], 108%. The growth was 92.3% in [7], 102% in [8], 103% in [9] and 114% in [10].
For `O=C1c2ccccc2C(=O)c2c1oc1c2c(=O)[nH]c2ccccc21`, the growth in [1] is 66%; in test [2], 78.5%; in [3], 89.3%; in test [4], 119%; in test [5] it was 68.3%; in test [6], 71.4%. Moreover, the growth is 54.8% in test [7], 97.2% in test [8], 102% in [9] and 109% in [10].
On to `COc1cc(F)c(-c2nc3c(C)cccc3n2Cc2c(F)cccc2F)c(F)c1`, for which the growth was 79.8% in test [1]; 88.7% in [2]; 87.5% in [3]; 83.3% in test [4]; 77.8% in test [5]; 81.3% in test [6]. Further, the growth is 73.4% in test [7], 69.1% in test [8], 85.7% in test [9] and 98% in [10].
On to `Cc1nc2sc(C(=O)Nc3cccc4ccccc34)c(N)c2cc1C(C)O` (stereo not given), for which the growth in test [1] is 26.2%; in test [2] it was 70.7%; in [3], 44.8%; in test [4], 39.8%; in test [5], 9.5% (active); in test [6], 83.7%. The growth in [7] is -15.9% (active); in test [8] it was 22.7%; in test [9], 34.1%; in test [10], -5.28% (active).
`COc1ccc(-c2nnc(N3CCN(C(=O)CN4CCN(c5ccccc5)CC4)CC3)nc2-c2ccc(OC)cc2)cc1`: the growth was 48.3% in test [1]; 46.7% in test [2]; 77.3% in [3]; 58.9% in test [4]; 14% in test [5]; 23.2% in [6]. Besides, the growth is 14.2% in test [7], 28% in test [8], 33.7% in test [9] and 17.5% in test [10].
With `O=C(NCc1ccccc1)c1ccc2c(c1)NC(=O)[C@@H]1CCCN21`, the growth in test [1] was 90.6%; in [2], 103%; in test [3], 92.8%; in test [4], 103%; in test [5], 94.7%; in [6], 102%. Moreover, the growth in test [7] was 91.3%; in test [8], 106%; in test [9], 95.9%; in test [10] it was 110%.
As for `COC(=O)c1cc2c3c(cc(O)c2[nH]1)N(C(=O)C1Cc2cc(OC)c(OC)c(OC)c2N1)CC3CCl` (stereo not given), the growth in [1] was -48.7% (active); in test [2], -35.1% (active); in test [3], -16.2% (active); in test [4], -54.7% (active); in [5], -17.9% (active); in test [6] it was -35.9% (active). The growth in [7] is -60.6% (active); in test [8], -21% (active); in test [9] it was -47.6% (active); in test [10], -70.4% (active).
Turning to `CC(=O)c1c(OCC#N)ccc2c(C)cc(=O)oc12`, the growth was 109% in [1]; 112% in test [2]; 113% in test [3]; 94.7% in test [4]; 103% in [5]; 108% in test [6]. Moreover, the growth was 77.3% in test [7], 99.9% in test [8], 106% in test [9] and 104% in test [10].
With `COc1cc(-c2cn(-c3ccc(Cl)c(Cl)c3)c(=O)[nH]2)cc(OC)c1OC`, the growth is 92.4% in [1]; 93.1% in test [2]; 69.7% in test [3]; -1.73% (active) in test [4]; 96.7% in test [5]; 82% in [6]. For the same compound, the growth in [7] was 74.5%; in test [8], 89.7%; in test [9], 14.4%; in test [10], 105%.
